HCMV inh: human cytomegalovirus inhibition | HFF cells, HCMV-luciferase reporter, 72 h; active compounds read low | activity change, negative = inhibition, % at 57.5 µM | 410,000 tested, 4.5% active | AID 1259415; in the data active = activity change below about -60%; inconclusive = no clear call, values can overlap the other calls; inactive = above about -39%
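After 16 h attachment at 37C, HFF cells received test compound and HCMV-luciferase (1 PFU/cell); reporter luminescence read 72 h later, data normalized against buffer-only and known inhibitor Salinomycin.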
Lassa entry inh: inhibitors of Lassa virus binding or cell entry; Lassa virus pseudotype entry inhibition, cell reporter; Potency, µM (highest dose often 37.9 µM), actives largely listed as inhibitors; 300,000 tested, 1.2% active; AID 540256; calls by dose curve; tested in HEK293 cells; also: nearly all actives have a fitted effect of over 50% in size
FMDV antiviral: blocks foot and mouth disease virus; FMDV antiviral cell-based qHTS; 410,000 tested, 1.2% active; Potency, µM (highest dose often 57.9 µM), hits mostly inhibitors; calls by dose curve; tested in HEK293T cells; also: read-out not given here; nearly all actives have a fitted effect of over 45% in size
Marburg entry inh: inhibitors of Marburg virus binding or cell entry. Marburg virus pseudotyped entry inhibition, cell reporter. Potency, µM (highest dose often 37.8 µM), hits mostly inhibitors. 300,000 tested, 1.8% active; calls by dose curve; tested in HEK293 cells
HCV inh: blocks hepatitis C virus | Huh7.5.1 HCVcc-Cre infection, luciferase reporter, 44 h | Potency, µM (series often up to 41.8 µM), hits mostly inhibitors | 340,000 tested, 3.4% active; active = well fitted inhibition curve with a large enough effect; inconclusive = small, poorly fitted or top-dose-only effect, or another doubt; inactive = no such curve, though single readings can be large or run the other way
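Reporter virus HCVcc-Cre (~0.5 moi) infects cells exposed to compound; seeding density 1,000 cells/well with 4 h settling beforehand. Luminescence, 15 sec read, taken 44 h post-infection following a 15 min RT substrate incubation.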
Hits are given with their value; . = inactive; ? = inconclusive; / = no result given; ! = repeats disagree. A selection: hits, their analogues and other compounds. The true share with any hit is near 7.9%.

SMILES	HCMV inh	Lassa entry inh	FMDV antiviral	Marburg entry inh	HCV inh
CC(C)(C)n1nnnc1C(c1cccs1)N(Cc1ccccc1)Cc1ccco1 (centres undefined)	.	?	?	?	11µM
Cc1ccc(NC(=O)Cc2cc(C(=O)O)c3ccccc3n2)c(C)c1	?	15µM	?	12µM	13µM
CCC(=NC)C1=C(O)CC(c2ccccc2)CC1=O (centres undefined)	.	?	.	.	.
CCOC(=O)CSc1nnc(-c2ccccc2NC(=O)c2ccccc2)o1	.	.	/	.	.
COc1cc2c(cc1OC)C(C)N(C(=O)c1ccc(Br)o1)CC2 (centres undefined)	.	.	?	?	.
O=C(NCc1ccccc1)c1nc(S(=O)(=O)Cc2ccc(F)cc2)ncc1Cl	-98	?	32µM	?	/
O=C(c1ccc(NS(=O)(=O)c2cccc(F)c2)cc1)N1CCCC1	.	.	.	.	.
CCN1CCCC1CNC(=O)c1ccc2c(c1)N(Cc1ccccc1F)C(=O)c1ccccc1S2(=O)=O (centres undefined)	.	/	.	/	10µM
COc1cccc(-c2ccc3ncnc(NCc4cccnc4)c3c2)c1	-77.4	/	?	/	/
Cc1cccc(NS(=O)(=O)c2ccc3[nH]c4c(c3c2)CCCCCC4)c1	-103	.	.	/	/
Cc1cccc(CSc2nc(-c3cccc(C)c3)nc3c2Cc2c(CO)cnc(C)c2O3)c1	.	.	.	/	/
CC(C)(C)OC(=O)[C@H](Cc1ccccc1)NC(=O)c1[nH]cnc1C(=O)N[C@@H](Cc1ccccc1)C(=O)OCc1ccccc1	.	/	.	/	.
O=C(c1cc(-c2ccc(O)cc2)on1)N1CCCC1	.	?	.	11.2µM	.
CC(C)(C)C(=O)N1CCc2cc(-c3csc(N)n3)ccc21	?	2µM	.	?	.
CCOc1ccc(Nc2cc(C)nc(-n3nc(C)cc3C)n2)cc1	-84	?	20µM	0.25µM	?
CC1CCCN(CCCNC(=O)c2ccc3c(c2)N(Cc2cccc(Cl)c2)C(=O)c2ccccc2S3=O)C1 (centres undefined)	-81	/	.	/	/
Cc1ccc(CN2C(=O)c3ccccc3Sc3ccc(C(=O)N4CCC5(CC4)OCCO5)cc32)cc1	?	?	.	/	/
CC(C)CC(=O)NC(=S)Nc1ccc(N2CCCC2)c(Cl)c1	-62	.	.	?	.
CC1=NN(c2ccccc2)C(=O)C1C(=S)SC1CC(=O)NC1=O (centres undefined)	-88	/	.	/	/
c1ccc(C[n+]2c(-c3ccccc3)csc2Nc2ccccc2)cc1	.	.	.	.	?
COc1cccc(OC)c1CN1CCC2(CCC(CNC(=O)c3ccn(C)n3)O2)CC1 (centres undefined)	/	/	.	/	/
Cc1ccc(NC(=O)c2ccc(F)c(S(=O)(=O)N3CCOCC3)c2)cc1F	-69	.	?	.	/
CC(C)NC(=O)N(C)C[C@H]1OCc2cn(nn2)CCCC(=O)N([C@H](C)CO)C[C@@H]1C	.	/	/	/	/
CS(=O)(=O)N(CC(=O)N1CCCC1)Cc1ccc(Cl)c(Cl)c1	.	/	.	/	.
CCOc1ccccc1NC(=O)Cn1cc(C(=O)c2ccc(Cl)cc2)c(=O)c2ccc(C)nc21	.	.	.	/	/
SMILES	HCMV inh	Lassa entry inh	FMDV antiviral	Marburg entry inh	HCV inh
COc1cccc(C(=O)Nc2ccc3c(cc2=O)[C@@H](NC(C)=O)CCc2cc(OC)c(OC)c(OC)c2-3)c1	/	/	?	/	32µM
CC(=O)c1ccc(-c2cc(F)cc3c2OC(CNC(=O)C(C)N2CCOCC2)C3)s1 (centres undefined)	/	/	.	/	/
COc1ccc(CC(=O)NNC(=O)CCC(=O)Nc2cc(C)ccc2C)cc1	-104	.	.	.	.
COc1ccc(C(=O)c2coc3ccc(O)c(CN4CCCC4)c23)cc1	.	/	.	/	.
O=C(NC(C(=O)N/N=C/c1ccncc1)c1n[nH]c(=O)c2ccccc12)c1ccccc1 (centres undefined)	.	.	.	.	.
NS(=O)(=O)c1ccc(CCNC(=O)c2ccc(Cl)c(S(=O)(=O)N3CCCCC3)c2)cc1	?	?	45µM	?	.
COC(=O)Cc1[nH]n(-c2ccccc2)c(=O)c1C(C)=Nc1ccccc1	?	.	.	.	.
Cc1[nH]c2ccccc2c1C(=O)COC(=O)c1c(-c2c(F)cccc2Cl)noc1C	-71	.	32µM	?	?
COc1cccc(Cn2c(=O)c(-c3ccccc3)nc3cnc(N(C)C)nc32)c1	/	/	.	/	/
CCc1nnc(NC(=O)c2nc(S(C)(=O)=O)ncc2Cl)s1	.	.	?	.	/
Cc1cc(C)cc(-n2ncc3c2CCCC3NC(=O)C2(C(N)=O)CC2)c1 (centres undefined)	.	.	?	?	?
O=C(NCc1ccccc1)C(c1ccc(Cl)cc1)N(C(=O)c1csnn1)C1CC1 (centres undefined)	-63.0	.	.	.	.
O=C(Nc1ccc(Br)cn1)c1ccc(Br)s1	-99.3	?	.	?	?
O=C1ON=C(c2ccccc2)/C1=C/c1ccc(O)cc1	.	/	?	/	.
Cc1nn(-c2ccccc2)c(C)c1/C=N/NC(=O)CSc1nnc(SCc2cccc3ccccc23)s1	.	?	.	?	14µM
Cc1cc(N/N=C/c2cccc(Cl)c2)nc(NCc2ccccc2)n1	.	?	.	18µM	13µM
COC(=O)Cc1[nH]n(-c2nc3ccccc3s2)c(=O)c1C(C)=Nc1ccc(C)cc1	-78.1	?	0.355µM	?	.
Cc1ccc(S(=O)(=O)/N=C(/Nc2cccc(O)c2)c2ccccc2)cc1	.	.	.	?	11.2µM
O=C(NCCCc1nc2ccccc2n1Cc1cccc(Cl)c1)c1ccco1	-76	.	?	?	/
COc1ccc(C(=O)NC(=S)N2CCN(c3ccccc3O)CC2)cc1	.	?	.	.	.
COc1cccc(OC)c1C(=O)Nc1ccncc1	.	?	.	.	.
O=C(Nc1ccccc1)C(=O)Nc1cccnc1	.	?	.	?	.
COc1ccc(N(CC(=O)NC2CC3CCC2C3)S(=O)(=O)c2ccccc2)cc1OC (centres undefined)	.	8.9µM	.	?	.
Fc1cccc(Cc2noc(CN3CCC(c4ccncc4)CC3)n2)c1	.	/	?	/	?
O=C(NC(C(=O)N/N=C/c1cc([N+](=O)[O-])ccc1O)c1n[nH]c(=O)c2ccccc12)c1ccccc1 (centres undefined)	-89	.	.	.	.
SMILES	HCMV inh	Lassa entry inh	FMDV antiviral	Marburg entry inh	HCV inh
Cc1cccc(CN2C(=O)N/C(=C/c3cc(C)n(-c4ccccn4)c3C)C2=O)c1	.	.	.	.	1.8µM
COc1cc(/C=N/N=C(N)N)ccc1OCc1ccccc1Cl	-100	/	.	/	14µM
O=C(c1ccc2c(c1)N(Cc1cccc(F)c1)C(=O)c1ccccc1S2)N1CCC2(CC1)OCCO2	.	.	.	/	/
COC(=O)c1ccc(N2CCCCC2)c(NC(=O)c2ccco2)c1	?	/	?	?	1.4µM
OC1(c2ccc3c(c2)CN(Cc2nccs2)CCO3)CCN(c2ccccc2F)CC1	/	/	.	/	/
CCOc1ccc(-c2nc3n(c(=O)c2C#N)CCCS3)cc1	-90.8	7.08µM	.	?	?
OC1(CNCc2cn[nH]c2-c2cc3ccccc3o2)CCCCC1	.	.	.	7.94µM	?
CCCCNC(=O)c1nc2ccccc2nc1-c1ccc(F)c(F)c1	.	/	/	/	/
O=C(NCCSCc1c(F)cccc1Cl)c1ccc(CN2CCOCC2)cc1	-63	.	?	.	?
CC[n+]1c(/C=C(\C)OC)sc2ccccc21	.	.	.	.	.
O=C(COc1ccc(F)cc1)N1CCCc2ccccc21	?	/	.	/	.
